# Test results taken from PubChem BioAssay (EPA / NIEHS).
# Values joined by “and” are separate entries in the source; they are usually repeats but may differ in a detail not shown here. Equal values may be shown once. The source holds several records for some structures; these can differ, active in one and inactive in another. Active and inactive are the calls of the source. Rule for the calls: active = hit-call score of the fitted dose curve at least 0.9, where 1 is the maximum; inactive = score below 0.9.
# Read-out: sulfotransferase 2A1 (SULT2A1), SULT2A1 (gene 6822)
# Experiment: LTEA_HepaRG_SULT2A1: Life Technologies and Expression Analysis (LTEA) Assay for sulfotransferase 2A1 (SULT2A1) using HepaRG (AID 2283531)
# Conditions: mRNA level, 48 h; actives raise or lower the signal
# Summary of the method: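 HepaRG human liver cells, 48 h exposure in serum-free induction medium to 8 half-log concentrations topping at 100 µM (0.5% DMSO), duplicate wells. SULT2A1 mRNA measured by TaqMan qRT-PCR, normalized to ACTB/GAPDH/POLR2A; bidirectional fit against DMSO.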
Compound,outcome,AC50
Oc1ccc(Cl)cc1Cc1ccccc1,inactive,
O=S(=O)(O)C(F)(F)C(F)(F)C(F)(F)C(F)(F)C(F)(F)C(F)(F)C(F)(F)C(F)(F)F,inactive,7.51 µM (active) and 83 µM (active) and 85.1 µM (active)
CC(C)(C)C(O)C(Oc1ccc(Cl)cc1)n1cncn1 (stereo not drawn),inactive,
CNC(=O)Oc1ccccc1OC(C)C,inactive,
COP(=S)(OC)Oc1ccc([N+](=O)[O-])cc1,inactive,
CNC(=O)Oc1cccc(N=CN(C)C)c1,inactive,
O=C(Nc1ccccc1)Nc1cnns1,,50 µM (active)
O=C(O)COc1ccc(Cl)cc1Cl,inactive,
CCOCN(C(=O)CCl)c1c(C)cccc1CC,,83.8 µM (active)
CC1(c2ccc(Oc3ccccc3)cc2)OC(=O)N(Nc2ccccc2)C1=O (stereo not drawn),,32.5 µM (active)
N#Cc1c(Cl)c(Cl)c(Cl)c(C#N)c1Cl,inactive,
Oc1cc(Cl)ccc1Oc1ccc(Cl)cc1Cl,inactive,
CC1(C)C(C=C(Cl)Cl)C1C(=O)OC(C#N)c1ccc(F)c(Oc2ccccc2)c1 (stereo not drawn),,50 µM (active)
CN1CSC(=S)N(C)C1,inactive,
CCN(CC)C(=O)SCc1ccc(Cl)cc1,inactive,
O=C(O)C(F)(F)C(F)(F)C(F)(F)C(F)(F)C(F)(F)C(F)(F)C(F)(F)F,inactive,
CCc1ccc(C(=O)NN(C(=O)c2cc(C)cc(C)c2)C(C)(C)C)cc1,inactive,
CC(C)OC(=O)Nc1cccc(Cl)c1,inactive,
COc1nn(CSP(=S)(OC)OC)c(=O)s1,inactive,
ClC1C(Cl)C(Cl)C(Cl)C(Cl)C1Cl (stereo not drawn),inactive,
O=C(O)CCCOc1ccc(Cl)cc1Cl,inactive,
CCC(C)(NC(=O)c1cc(Cl)c(C)c(Cl)c1)C(=O)CCl (stereo not drawn),,79.5 µM (active)

# Read-out: Transforming Growth Factor (TGFA), TGFA (gene 7039)
# Experiment: LTEA_HepaRG_TGFA: Life Technologies and Expression Analysis (LTEA) Assay for Transforming Growth Factor (TGFA) using HepaRG (AID 2283532)
# Conditions: mRNA level, 48 h; actives raise or lower the signal
# Summary of the method: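 Differentiated human HepaRG cells, plated 48 h then switched to serum-free induction medium, were exposed in duplicate for 48 h to 8-point half-log series from 100 uM in 0.5% DMSO. TGFA mRNA measured by qRT-PCR, normalized to ACTB/GAPDH/POLR2A, bidirectional fit versus DMSO.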
Compound,outcome,AC50
Oc1ccc(Cl)cc1Cc1ccccc1,inactive,
O=S(=O)(O)C(F)(F)C(F)(F)C(F)(F)C(F)(F)C(F)(F)C(F)(F)C(F)(F)C(F)(F)F,,50 µM (active) and 16.7 µM (active) and 48 µM (active)
CC(C)(C)C(O)C(Oc1ccc(Cl)cc1)n1cncn1 (stereo not drawn),inactive,
CNC(=O)Oc1ccccc1OC(C)C,inactive,
COP(=S)(OC)Oc1ccc([N+](=O)[O-])cc1,inactive,
CNC(=O)Oc1cccc(N=CN(C)C)c1,inactive,
O=C(Nc1ccccc1)Nc1cnns1,inactive,
O=C(O)COc1ccc(Cl)cc1Cl,inactive,
CCOCN(C(=O)CCl)c1c(C)cccc1CC,inactive,
CC1(c2ccc(Oc3ccccc3)cc2)OC(=O)N(Nc2ccccc2)C1=O (stereo not drawn),,8.82 µM (active)
N#Cc1c(Cl)c(Cl)c(Cl)c(C#N)c1Cl,inactive,
Oc1cc(Cl)ccc1Oc1ccc(Cl)cc1Cl,inactive,
CC1(C)C(C=C(Cl)Cl)C1C(=O)OC(C#N)c1ccc(F)c(Oc2ccccc2)c1 (stereo not drawn),inactive,
CN1CSC(=S)N(C)C1,inactive,
CCN(CC)C(=O)SCc1ccc(Cl)cc1,inactive,
O=C(O)C(F)(F)C(F)(F)C(F)(F)C(F)(F)C(F)(F)C(F)(F)C(F)(F)F,inactive,
CCc1ccc(C(=O)NN(C(=O)c2cc(C)cc(C)c2)C(C)(C)C)cc1,inactive,
CC(C)OC(=O)Nc1cccc(Cl)c1,inactive,
COc1nn(CSP(=S)(OC)OC)c(=O)s1,inactive,
ClC1C(Cl)C(Cl)C(Cl)C(Cl)C1Cl (stereo not drawn),inactive,
O=C(O)CCCOc1ccc(Cl)cc1Cl,inactive,
CCC(C)(NC(=O)c1cc(Cl)c(C)c(Cl)c1)C(=O)CCl (stereo not drawn),inactive,

# Read-out: Transforming Growth Factor (TGFB1), TGFB1 (gene 7040)
# Experiment: LTEA_HepaRG_TGFB1: Life Technologies and Expression Analysis (LTEA) Assay for Transforming Growth Factor (TGFB1) Transporter using HepaRG (AID 2283533)
# Conditions: mRNA level, 48 h; actives raise or lower the signal
# Summary of the method: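 Differentiated HepaRG cells exposed 48 hr in serum-free induction medium to eight half-log concentrations up to 100 uM (0.5% DMSO), duplicate; TGFB1 mRNA by TaqMan qRT-PCR normalised to ACTB, GAPDH, POLR2A; bidirectional fit against DMSO.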
Compound,outcome,AC50
Oc1ccc(Cl)cc1Cc1ccccc1,inactive,
O=S(=O)(O)C(F)(F)C(F)(F)C(F)(F)C(F)(F)C(F)(F)C(F)(F)C(F)(F)C(F)(F)F,inactive,48 µM (active)
CC(C)(C)C(O)C(Oc1ccc(Cl)cc1)n1cncn1 (stereo not drawn),inactive,
CNC(=O)Oc1ccccc1OC(C)C,inactive,
COP(=S)(OC)Oc1ccc([N+](=O)[O-])cc1,inactive,
CNC(=O)Oc1cccc(N=CN(C)C)c1,inactive,
O=C(Nc1ccccc1)Nc1cnns1,inactive,
O=C(O)COc1ccc(Cl)cc1Cl,inactive,
CCOCN(C(=O)CCl)c1c(C)cccc1CC,inactive,
CC1(c2ccc(Oc3ccccc3)cc2)OC(=O)N(Nc2ccccc2)C1=O (stereo not drawn),inactive,
N#Cc1c(Cl)c(Cl)c(Cl)c(C#N)c1Cl,inactive,
Oc1cc(Cl)ccc1Oc1ccc(Cl)cc1Cl,inactive,
CC1(C)C(C=C(Cl)Cl)C1C(=O)OC(C#N)c1ccc(F)c(Oc2ccccc2)c1 (stereo not drawn),inactive,
CN1CSC(=S)N(C)C1,inactive,
CCN(CC)C(=O)SCc1ccc(Cl)cc1,inactive,
O=C(O)C(F)(F)C(F)(F)C(F)(F)C(F)(F)C(F)(F)C(F)(F)C(F)(F)F,inactive,
CCc1ccc(C(=O)NN(C(=O)c2cc(C)cc(C)c2)C(C)(C)C)cc1,inactive,
CC(C)OC(=O)Nc1cccc(Cl)c1,inactive,
COc1nn(CSP(=S)(OC)OC)c(=O)s1,inactive,
ClC1C(Cl)C(Cl)C(Cl)C(Cl)C1Cl (stereo not drawn),inactive,
O=C(O)CCCOc1ccc(Cl)cc1Cl,inactive,
CCC(C)(NC(=O)c1cc(Cl)c(C)c(Cl)c1)C(=O)CCl (stereo not drawn),,75.6 µM (active)
